Screens (PubChem BioAssay)
G9a inh: qHTS Assay for Inhibitors of Histone Lysine Methyltransferase G9a; actives 8.8% (n = 350,000); Histone-lysine N-methyltransferase EHMT2 (Homo sapiens), Q96KQ7; G9a H3K9 monomethylation, AlphaScreen, 2 h; Potency, µM (top dose mostly 102 µM), most hits filed as inhibitors; also: nearly all actives have a fitted effect of over 75% in size
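Step 1: enzyme (final 20 nM) with compound, 15 min RT. Step 2: substrate peptide 500 nM and SAM 20 uM, 2 h RT. Step 3: anti-H3K9me1 antibody and AlphaScreen beads, 10 min, then plate read.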
GLS inhibitor: qHTS for Inhibitors of Glutaminase (GLS); Potency, µM (titrated, usually from 45.5 µM), usual class: inhibitors; GLS enzymatic activity, qHTS titration; Glutaminase kidney isoform, mitochondrial (Homo sapiens), O94925; actives 0.21% (n = 410,000)
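Human kidney-isoform GLS in 45 mM KH2PO4 pH 8.2, 0.02% Tween-20, with compound, started with 1mM L-Glutamine (added stock). Glutamate oxidase/HRP/Amplex red coupled fluorescence read at start and after 30 min at RT.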
BAZ2B block: qHTS Assay for Inhibitors of BAZ2B; Bromodomain adjacent to zinc finger domain protein 2B (Homo sapiens), Q9UIF8; AlphaScreen BAZ2B-H3K14Ac peptide displacement; Potency, µM (titrated, usually from 114 µM), hits mostly inhibitors; actives 4.4% (n = 360,000); AID 504333, 2011; also: nearly all actives have a fitted effect of over 60% in size
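Multi-concentration screen (max 110 uM) measuring displacement of acetylated histone H3 peptide from BAZ2B by AlphaScreen, using 50 nM protein, 50 nM peptide and 10 ug/mL streptavidin donor plus Ni-chelate acceptor beads.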
JMJD2A Tudor: qHTS Assay for Inhibitors of JMJD2A-Tudor Domain | Potency, µM (titrated, usually from 114 µM), hits mostly inhibitors | AlphaScreen JMJD2A-Tudor / H3K4me3 peptide binding | actives 4.4% (n = 390,000) | Lysine-specific demethylase 4A (Homo sapiens), O75164; also: nearly all actives have a fitted effect of over 50% in size
HP1b chromo inh: HTS for Inhibitors of HP1-beta Chromodomain Interactions with Methylated Histone Tails; Chromobox protein homolog 1 (Homo sapiens), P83916; AlphaScreen HP1-beta / biotin-H3K9me3 peptide binding; Potency, µM (top dose mostly 114 µM), usual class: inhibitors; actives 0.56% (n = 390,000); AID 540317, 2011; also: nearly all actives have a fitted effect of over 70% in size
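AlphaScreen: HP1-beta (50 nM) preformed 30 min with biotin-H3(1-18)K9me3 peptide (50 nM) in PBS pH 7.4, 0.01% Tween-20. Compound added for 30 min at RT, then streptavidin donor/nickel chelate acceptor beads (10 ug/mL) for 30 min.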
Numbers stand for hits; [ ] = remark or other dose. Only some compounds are listed: those with a hit (about 10% of all), similar ones and a draw of the others. Calls follow the shape of the dose curve; as a rule, active = well fitted curve in the direction sought with a large enough effect; inconclusive = small, poorly fitted or top-dose-only effect, or another doubt; inactive = no such curve, though single readings can be large; an effect the other way counts as inactive or inconclusive.

How did O=S(=O)(NCCSCc1c(Cl)cccc1Cl)c1ccc2c(c1)OCCO2 do in these assays?
G9a inh: inactive; GLS inhibitor: inactive; BAZ2B block: inactive; JMJD2A Tudor: inactive; HP1b chromo inh: inactive

How did COc1cccc(CNC(=O)CCc2c(C)nc3c4c(C)cc(C)nc4nn3c2C)c1 do in these assays?
G9a inh: inactive; GLS inhibitor: inactive; BAZ2B block: inactive; JMJD2A Tudor: inactive; HP1b chromo inh: inactive

Results for C=CCNC(=O)CC1C(=O)NCCN1Cc1ccc(-c2ccccc2)cc1 (stereo unspecified) ?
G9a inh: 56µM; GLS inhibitor: inactive; BAZ2B block: inactive; JMJD2A Tudor: inactive; HP1b chromo inh: inactive

How did CN1CCN(/N=C/c2ccc(-c3ccc([N+](=O)[O-])cc3Cl)o2)CC1 do in these assays?
G9a inh: 25µM; GLS inhibitor: inactive; BAZ2B block: 28µM; JMJD2A Tudor: 56µM; HP1b chromo inh: inconclusive

How did COc1ccc2nc(NC(=O)C3CCCN(S(=O)(=O)c4cccs4)C3)sc2c1 (stereo unspecified) do in these assays?
G9a inh: inactive[12.7 µM]; GLS inhibitor: inactive; BAZ2B block: inactive; JMJD2A Tudor: inactive; HP1b chromo inh: inactive

What do the screens show for `COc1ccc(CCNC(=O)c2ccc3nc(N4CCCCC4)sc3c2)cc1OC`?
G9a inh: inconclusive; GLS inhibitor: inactive; BAZ2B block: inactive; JMJD2A Tudor: inactive; HP1b chromo inh: inactive

What do the screens show for `Cc1cc2c(cc(C(=O)OC(C(=O)NCC3CCCO3)C(C)C)n2C)o1` (stereo unspecified)?
G9a inh: inactive; GLS inhibitor: inactive; BAZ2B block: inactive; JMJD2A Tudor: inactive; HP1b chromo inh: inactive

What do the screens show for `Cc1ccc(-n2c(C)cc(/C=C3\SC(=O)NC3=O)c2C)cc1`?
G9a inh: inactive; GLS inhibitor: inactive; BAZ2B block: inactive; JMJD2A Tudor: inactive; HP1b chromo inh: inactive

What do the screens show for `COc1ccc2cc(C3CC(c4ccco4)=NN3S(=O)(=O)c3ccccc3)c(Cl)nc2c1` (stereo unspecified)?
G9a inh: inconclusive; GLS inhibitor: inactive; BAZ2B block: inactive; JMJD2A Tudor: inactive; HP1b chromo inh: inactive

Results for O=C(NCc1ccon1)C1CCC(=O)N(CCc2cccc(F)c2)C1 (stereo unspecified) ?
G9a inh: inactive; GLS inhibitor: inactive; BAZ2B block: inactive; JMJD2A Tudor: inactive; HP1b chromo inh: inactive

Results for CCOC(=O)N1CCN(S(=O)(=O)c2ccc(C(=O)N(CCCN(C)C)c3nc4c(C)c(C)ccc4s3)cc2)CC1 ?
G9a inh: 50.1µM; GLS inhibitor: inactive; BAZ2B block: inactive; JMJD2A Tudor: inconclusive; HP1b chromo inh: inactive

How did NC(=O)Cc1nc(-c2ccc([N+](=O)[O-])cc2)cs1 do in these assays?
G9a inh: inactive; GLS inhibitor: inactive; BAZ2B block: inactive; JMJD2A Tudor: inactive; HP1b chromo inh: inactive

How did Cc1ccc(-c2nc(CS(=O)(=O)CC(=O)N3CCN(c4ccccc4)CC3)c(C)o2)cc1 do in these assays?
G9a inh: inactive; GLS inhibitor: inactive; BAZ2B block: 56.2µM; JMJD2A Tudor: inconclusive; HP1b chromo inh: inactive

How did Fc1ccc(-n2ncc3c(NCCCn4ccnc4)ncnc32)cc1 do in these assays?
G9a inh: inactive; GLS inhibitor: inactive; BAZ2B block: inactive; JMJD2A Tudor: inactive; HP1b chromo inh: inactive

What do the screens show for `COc1ccc(NC(=O)CSc2ncccc2C(=O)O)cc1OC`?
G9a inh: inconclusive; GLS inhibitor: inactive; BAZ2B block: 56.2µM; JMJD2A Tudor: inactive; HP1b chromo inh: inactive

How did COc1ccc2c(C)c(CCC(=O)NCCc3ccccc3OC)c(=O)oc2c1 do in these assays?
G9a inh: inactive; GLS inhibitor: inactive; BAZ2B block: inactive; JMJD2A Tudor: inactive; HP1b chromo inh: inactive

Results for Cc1ccc2[nH]c(=O)c(C(c3nnnn3Cc3ccccc3)N3CCc4ccccc43)cc2c1 (stereo unspecified) ?
G9a inh: 28µM; GLS inhibitor: inactive; BAZ2B block: inconclusive; JMJD2A Tudor: inconclusive; HP1b chromo inh: inactive

Results for CCOC(=O)c1c(NC(=O)c2cc(-c3cccc(OC)c3)on2)sc2c1CCCC2 ?
G9a inh: 8.9µM; GLS inhibitor: inactive; BAZ2B block: inactive; JMJD2A Tudor: inactive; HP1b chromo inh: inconclusive

What do the screens show for `O=[N+]([O-])c1cccc(/C=N/n2c(C3CCCCC3)n[nH]c2=S)c1`?
G9a inh: 1.6µM; GLS inhibitor: inactive; BAZ2B block: inactive; JMJD2A Tudor: inconclusive; HP1b chromo inh: inactive

How did CCSC1=C(C#N)C(c2ccc3c(c2)OCO3)C2=C(CCCC2=O)N1 (stereo unspecified) do in these assays?
G9a inh: inactive; GLS inhibitor: inactive; BAZ2B block: inconclusive; JMJD2A Tudor: inactive; HP1b chromo inh: inactive
